Source: PubChem BioAssay (NCI)
About 83,000 compounds went through this panel and 20% of them were active in at least one assay; those are over-represented in the sample as a whole.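 48-hour exposure, single concentration, 96-well plates; percent growth endpoint where 0 means no net growth. Active: below 10.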 Activity calls are given as the source filed them.

What follows are compounds tested on NCI-H226 lung (assay: NCI-60 one-dose screen, 48 h (100 = growth as untreated, 0 = no growth, -100 = all killed)). Conditions: 10 µM unless noted.
Experimental: Growth inhibition of the NCI-H226 human Non-Small Cell Lung tumor cell line is measured as a screen for anti-cancer activity. Cells are grown in 96 well plates and exposed to the test compound for 48 hours. Compounds are tested at a single concentration, which is 10^-5 M for most compounds. The reported endpoint is percent growth (GI% or GIPRCNT), where numbers from 0 - 100% represent growth inhibition, and numbers from -100% - 0 represent cell death. For example, a value of 40 represents 60% growth inhibition. A value of 0 means no net growth occurred over the course of the experiment. A value of -40 indicates 40% of cells at the beginning of the experiment died by the end of the experiment. A value of -100 means all cells are dead at the end of the experiment.
NCI-60 Human Tumor Cell Lines Screen was performed using the standard one-dose NCI protocol, which is described in more detail at https://dtp.cancer.gov/discovery_development/nci-60/default.htm.
Compounds with GIPRCNT values below 10 were considered active. Activity score was based on GIPRCNT using the following formula: […]
Score is 0 for GIPRCNT values of 100 or above, 50 for GIPRCNT values of 0, and 100 for GIPRCNT values of -100.
For `CS(=O)(=O)c1ccc(-n2cc(/C=N/O)c(-c3ccccc3)n2)cc1`, the growth was 77.1% (inactive).
`O=C(CCn1c[n+](CC(=O)c2ccc(-c3ccccc3)cc2)c2ccccc21)Nc1cccc2cccnc12` was tested, and the growth was 57% (inactive).
`COc1c(N2CC3CCCNC3C2)c(F)cc2c(=O)c(C(=O)N/N=C/c3ccc(F)cc3)cn(C3CC3)c12` (stereo not given) was tested, and the growth was 109% (inactive).
In the case of `Cn1cc(-c2nc(N)nnc2-c2c[nH]c3ccc(Br)cc23)c2cc(Br)ccc21`, the growth is reported as 79.9% (inactive).
`CNC(=O)c1c(NC(=O)c2cccc(C(F)(F)F)c2F)sc2c1CCC(=O)C2` was tested, and the growth was 16.2% (inactive).
With `NC(N)=Nc1ccc(Oc2cccc(Nc3ccc(Cl)c(C(F)(F)F)c3)c2)cc1` the growth was 53.3% (inactive).
`C=C(C=O)[C@@H]1CC[C@]2(C)[C@H](CC=C3[C@H]4[C@@H](C)[C@H](C)CC[C@]4(C(=O)OC)CC[C@]32C)[C@@]1(C)CCC#N` was tested, and the growth was -44.8% (active).
With `CN1CCN(Cc2ccc(NC(=O)c3cncc(C#Cc4cnc5ccc(OCC6(C)COC6)nn45)c3)cc2C(F)(F)F)CC1` the growth was -62.4% (active).
For `CC(c1ccccc1)N1CSc2nc3ncncc3n2C1` (stereo not given), the growth was 48.8% (inactive).
With `CC(C)(C)n1cc(-c2ccnc(NCCCNS(=O)(=O)c3cccc(F)c3)n2)c(-c2ccc(Cl)c(O)c2)n1` the growth was 107% (inactive).
For `O=C(O)c1cn(C2CC2)c2cc(N3CCN(C(=O)CN4C(=O)CSC4=O)CC3)c(F)cc2c1=O`, the growth was 101% (inactive).
For `Nc1cc(F)ccc1NC(=O)c1ccc(NC(=O)C/C=C/c2cccnc2)cc1`, the growth was 70.8% (inactive).
`C[C@@H]1C[C@H]2C(=O)O[C@@H](C)C(NC(=O)[C@H](Cc3cc(F)cc(F)c3)NC(=O)Nc3ccc(Cl)cc3F)C(=O)N3CCC[C@H]3C(=O)N3CCCC[C@H]3C(=O)N[C@@H](CO)C(=O)N2C1` (stereo not given in full) was tested, and the growth was -4.63% (active).
In the case of `C=CCn1c(SCC(=O)Nc2ccc(C(=O)/C=C/c3cc(OC)c(OC)c(OC)c3)cc2)nnc1-c1c[nH]c2ccccc12`, the growth is reported as -4.91% (active).
With `Brc1ccccc1/C=N/Nc1nc(N/N=C/c2ccccc2Br)nc(N2CCOCC2)n1` the growth was 95.1% (inactive).
With `COc1ccccc1-n1cc(C#N)c(N)c1C(=O)c1ccc(C)cc1` the growth was 98.4% (inactive).
For `CC1(COc2ccc3ncc(C#Cc4cncc(C(=O)Nc5cccc(C(F)(F)F)c5)c4)n3n2)COC1`, the growth was 25% (inactive).
For `CC(Nc1c(C#N)cnc2ccc(-c3cnc(N)nc3)cc12)c1ccccc1` (stereo not given), the growth was 18.4% (inactive).
For `CS(=O)(=O)Nc1cc(-c2ccc3ncc(C#N)c(N[C@H](CO)c4ccccc4)c3c2)cnc1Cl`, the growth was 56.2% (inactive).
With `COc1ccc([C@@H]2c3[nH]c4ccccc4c3C[C@H]3C(=O)N(C4CCN(CC5CCCCC5)CC4)CC(=O)N23)c(OC)c1` the growth was 74.1% (inactive).
For `Cc1noc(C)c1CSc1nc2ccccc2n1-c1ccccc1`, the growth was 95.6% (inactive).
In the case of `O=C(NNc1nc2cc(F)ccc2n2cccc12)c1ccncn1`, the growth is reported as 13.2% (inactive).
With `CC1(C)CC[C@]2(C(=O)N3CCOCC3)CC[C@]3(C)C(=CC[C@@H]4[C@@]5(C)C/C(=C/c6ccco6)C(=O)C(C)(C)[C@@H]5CC[C@]43C)[C@@H]2C1` the growth was 69% (inactive).
`COc1cc2nc(Cl)nc(Nc3cccc(C4=Nc5c(N)nc(N)nc5NC(c5ccc6c(c5)OCO6)C4)c3)c2cc1OC` (stereo not given) was tested, and the growth was 85.3% (inactive).
`C#CCOC(=O)[C@@H]1CCCN1CC#C` was tested, and the growth was 81.2% (inactive).
In the case of `CC1=CC(=O)C2=C(C)CC(OC(=O)CCc3ccccc3)[C@@H]3[C@H](OC(=O)[C@@H]3C)[C@@H]12` (stereo not given in full), the growth is reported as 97.9% (inactive).
`Cc1cc(S(=O)(=O)N(C)C)cc(NCC(=O)NC(=O)NCC(C)C)c1C` was tested, and the growth was 90.7% (inactive).
In the case of `COC[C@]12CCC(C)(C)C[C@H]1C1=CC[C@@H]3[C@@]4(C)CCCNC(C)(C)[C@@H]4CC[C@@]3(C)[C@]1(C)CC2`, the growth is reported as -61.5% (active).
With `Cc1ccc(-c2nnc(SCc3ccc(O)c4ncccc34)o2)cc1` the growth was 45.2% (inactive).
With `CNC(=O)c1cc(Oc2ccc3nc(NC(=O)c4ccc(N5CCOCC5)c(C(F)(F)F)c4)sc3c2)ccn1` the growth was 91.5% (inactive).
With `N#Cc1cccc(CN2CCC3=C(C2)C(=O)N(Cc2ccc(Cl)cc2)C2=NCCN23)c1` the growth was 35% (inactive).
With `CCCn1cnc2c(c1=N)C(c1ccc(Cl)cc1)c1sc3c(CC)cccc3c1O2` (stereo not given) the growth was 57.7% (inactive).
With `Cn1cc(-c2nnc(N)nc2-c2c[nH]c3ccc(F)cc23)c2cc(F)ccc21` the growth was 91.6% (inactive).
With `N#Cc1c(Nc2ccccc2)nn2c(-c3ccc([N+](=O)[O-])cc3)ccnc12` the growth was 104% (inactive).
With `N#Cc1cccc(CN2CCC3=C(C2)C(=O)N(Cc2ccc(Cl)cc2)C2=NCCCN23)c1` the growth was 39.9% (inactive).
With `Cc1ccc(-c2nn(-c3ccccc3)cc2/C=C/C(=O)c2ccc(NC(=O)CCCCCCC(=O)NO)cc2)cc1` the growth was 95.8% (inactive).
For `C#C[C@]1(O)CC[C@H]2[C@@H]3CC=C4c5sc(-c6ccc7c(c6)OCO7)nc5CC[C@]4(C)[C@H]3CC[C@@]21C`, the growth was 32.3% (inactive).
`CCc1cccc2c3c(sc12)C(c1ccc(Cl)cc1)C(C#N)=C(/N=C/c1ccc(Cl)cc1)O3` (stereo not given) was tested, and the growth was 53.3% (inactive).
In the case of `Cc1ccc2sc3c(c2c1)OC(N)=C(C#N)C3c1cccc(F)c1` (stereo not given), the growth is reported as -22.2% (active).
For `Cc1ccc(-c2cc3nc(C(Cl)Cl)nc(-c4ccco4)n3n2)cc1`, the growth was 87% (inactive).
